Entries with a potency or affinity are not part of this list. Unmarked numbers belong to inactive results.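 Rule for the calls: active = fitted half-maximal dose no more than twice the top valid tested dose, for compounds that lower signal; inconclusive = fit invalid, or curve flat with activity between -70 and -30; inactive = potency past limit, curve flat within ±30, or signal increasing.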
What follows are compounds tested against NAD-dependent protein deacylase sirtuin-5, mitochondrial (Homo sapiens) (UniProt Q9NXA8) (assay: blockers of sirtuin-5 peptide desuccinylation – biochemical, fluorescence imaging, cherry-pick, set 6, dose response (AID 720597;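 note: lower AMC signal can also come from blocking the trypsin step; 0% = median of neutral control wells and -100% = median of positive control wells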)). Conditions: Purified SirT5, succinyl-peptide-AMC/trypsin fluorescence; series mostly up to 15 µM; activity change, negative = inhibition: at the top concentration.
Chain of NAD-dependent protein deacylase sirtuin-5, mitochondrial (Homo sapiens) (Q9NXA8 whole entry, looked up): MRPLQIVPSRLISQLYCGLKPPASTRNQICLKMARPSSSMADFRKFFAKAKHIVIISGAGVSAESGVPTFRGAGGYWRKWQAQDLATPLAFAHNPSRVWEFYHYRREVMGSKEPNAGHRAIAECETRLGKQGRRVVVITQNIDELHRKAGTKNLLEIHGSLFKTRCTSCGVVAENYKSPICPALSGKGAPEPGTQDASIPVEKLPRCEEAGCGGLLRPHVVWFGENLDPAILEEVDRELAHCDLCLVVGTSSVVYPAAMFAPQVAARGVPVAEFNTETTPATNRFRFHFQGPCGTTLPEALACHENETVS

| SMILES | activity change, negative = inhibition [%] |
| --- | --- |
| COCC#Cc1cnc2c(c1)C(=O)N([C@@H](C)CO)C[C@@H](C)[C@@H](CN(C)C(=O)c1ccc(F)cc1)O2 | -7.36 |
| COc1ccc(S(=O)(=O)N(C)C[C@@H]2Oc3ncc(C#CCN(C)C)cc3C(=O)N([C@H](C)CO)C[C@@H]2C)cc1 | -13.5 |
| C[C@@H]1CN([C@@H](C)CO)C(=O)Cc2cc(NS(=O)(=O)c3ccccc3)ccc2O[C@H]1CN(C)CC1CCCCC1 | -21.3 |
| O=S(=O)(c1ccc(F)cc1)N1CCCCN2[C@H](CO)[C@H](c3ccc(C#CC4CCCC4)cc3)[C@@H]2C1 | -22.7 |
| C[C@@H]1CN([C@@H](C)CO)C(=O)c2cc(C#CC3CCCCC3)cnc2O[C@H]1CN(C)S(=O)(=O)c1cccc(F)c1 | -1.14 |
| C[C@H]1CN([C@@H](C)CO)S(=O)(=O)c2ccc(/C=C/c3ccccc3)cc2O[C@@H]1CN(C)C(=O)NC1CCCC1 | 7.67 |
| C[C@H]1CN([C@@H](C)CO)S(=O)(=O)c2ccc(C#Cc3ccc(F)cc3)cc2O[C@@H]1CN(C)S(C)(=O)=O | 8.38 |
| C[C@@H]1CN([C@@H](C)CO)C(=O)Cc2cc(NS(=O)(=O)c3ccc(Cl)cc3)ccc2O[C@H]1CN(C)Cc1ccc(Cl)c(Cl)c1 | 5.95 |
| C[C@H]1CN([C@@H](C)CO)C(=O)c2cc(C#CCN(C)C)cnc2O[C@@H]1CN(C)Cc1ccncc1 | -24.8 |
| COc1cccc(-c2ccc3c(c2)[C@H]2[C@H](CCN2C(=O)c2ccccc2F)[C@H](CO)N3C)c1 | -15.6 |
| O=C(NCC[C@H]1CC[C@H](NC(=O)C2CC2)[C@@H](CO)O1)c1cc(Cl)cc(Cl)c1 | 29 |

Reference: PubChem BioAssay AID720597 (Broad Institute, 2013)
